Giardia FBPA inh-1: blocks Giardia fructose-bisphosphate aldolase activity; AID 2451; purified Giardia FBPA; A8B2U2; Potency, µM (titrated, usually from 59.6 µM), without a hit: top-dose activity, negative = inhibition, actives largely listed as inhibitors; 290,000 compounds, 0.71% hits; also: nearly all actives have a fitted effect of over 55% in size
Target sequence (A8B2U2 whole entry, looked up): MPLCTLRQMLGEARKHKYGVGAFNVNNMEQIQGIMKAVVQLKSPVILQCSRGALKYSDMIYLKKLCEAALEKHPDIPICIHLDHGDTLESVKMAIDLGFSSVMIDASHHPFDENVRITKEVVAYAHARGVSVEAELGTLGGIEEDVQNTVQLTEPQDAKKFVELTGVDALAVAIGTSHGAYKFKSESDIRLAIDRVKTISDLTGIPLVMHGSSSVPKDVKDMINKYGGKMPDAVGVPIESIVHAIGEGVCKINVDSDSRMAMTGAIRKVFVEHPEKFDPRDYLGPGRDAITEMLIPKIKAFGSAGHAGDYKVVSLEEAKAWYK
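Giardia FBPA (40 nM reagent) was preincubated 10 min at RT with compound (up to 57.5 uM final), then substrate plus GAPDH/TPI/NAD/arsenate coupling system with diaphorase/resazurin was added; resorufin fluorescence (525/598 nm) was read after 20 min.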
Tb PYK inh: T. brucei pyruvate kinase inhibition; Q57TT1; TbPYK enzyme, Kinase-Glo Plus ATP luminescence, 45 min; Potency, µM (highest dose often 76.8 µM), for inactives: at the top dose activity, negative = inhibition, actives largely listed as inhibitors; 410,000 compounds, 0.12% hits; AID 624173; also: nearly all actives have a fitted effect of over 50% in size
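Luminescent Kinase-Glo Plus end-point after 45 min room-temperature reaction of T. brucei pyruvate kinase started with 130 uM ADP (final). Buffer TEA 50 mM pH 7.2 with KCl, MgCl2, BSA, Tween-20; titration-based qHTS with fitted concentration-effect curves.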
LmPK inh: blocks Leishmania mexicana pyruvate kinase activity; Q27686; purified LmPK, Kinase-Glo ATP luminescence, 1 h; Potency, µM (highest dose often 57.5 µM), for inactives: at the top dose activity change, negative = inhibition, hits mostly inhibitors; 290,000 compounds, 0.37% hits; AID 1721
Target sequence (Q27686 whole entry, looked up): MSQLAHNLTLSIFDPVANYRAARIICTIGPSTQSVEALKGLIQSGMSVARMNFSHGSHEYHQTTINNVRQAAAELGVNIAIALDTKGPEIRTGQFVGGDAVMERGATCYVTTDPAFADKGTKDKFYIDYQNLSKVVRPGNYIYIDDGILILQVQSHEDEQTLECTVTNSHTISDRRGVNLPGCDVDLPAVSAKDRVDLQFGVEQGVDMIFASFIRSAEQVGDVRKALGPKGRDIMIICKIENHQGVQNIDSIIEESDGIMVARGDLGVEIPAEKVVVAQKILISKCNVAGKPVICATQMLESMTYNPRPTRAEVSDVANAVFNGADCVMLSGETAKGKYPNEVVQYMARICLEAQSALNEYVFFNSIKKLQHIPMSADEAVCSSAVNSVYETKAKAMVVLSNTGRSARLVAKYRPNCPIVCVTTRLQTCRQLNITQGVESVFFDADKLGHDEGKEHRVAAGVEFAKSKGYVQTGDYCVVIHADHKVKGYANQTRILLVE
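Purified LmPK (0.1 nM) with 0.5 mM PEP and 0.1 mM ADP in imidazole buffer pH 7.2 with MgCl2/KCl, 1 h at room temperature. ATP formed was read by luciferase luminescence and normalized to no-enzyme and uninhibited controls.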
RE007 growth inh: less growth of the S. pombe RE007 Vpr strain | S. pombe RE007 Vpr strain, BacTiter-Glo ATP luminescence, 24 h | Potency, µM (top dose mostly 92.2 µM), without a hit: at the top dose activity change, negative = less growth, most hits filed as inhibitors | 360,000 compounds, 0.21% hits; active = well fitted falling curve with a large enough effect; inconclusive = small, poorly fitted or top-dose-only effect; inactive = no such curve, though single readings can be large or run the other way; also: nearly all actives have a fitted effect of over 50% in size
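Fission yeast RE007 carrying one integrated HIV-1 vpr copy, seeded at OD 0.01 in PMG+AL medium with 23 nL pinned compound. Grown 24 h at 30 degrees; viability read by BacTiter-Glo luminescence after 5 min.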
Giardia growth: blocks growth of Giardia lamblia trophozoites; shares compounds with Giardia FBPA inh-1; 1,500 compounds, 5% hits; Potency, µM (highest dose often 57.5 µM), without a hit: at the highest dose activity change, negative = inhibition, most hits filed as inhibitors; Giardia lamblia trophozoite growth inhibition;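 also: trophozoites exposed to compound for 48 h at 37 °C; nearly all actives have a fitted effect of over 70% in size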
Mammal cell tox: toxic to mammalian cells in Giardia aldolase counter-screen; shares compounds with Giardia FBPA inh-1; mammalian cell viability counter-screen, qHTS; Potency, µM (series often up to 57.5 µM), inactives show at the top dose viability change, negative = toxicity, actives largely listed as inhibitors; 1,500 compounds, 4% hits;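 also: Chinese hamster ovary cells used as mammalian cytotoxicity surrogate; viability measured as cellular ATP by luminescence; compound exposure lasted 48 h before reading; nearly all actives have a fitted effect of over 60% in size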
Giardia FBPA inh-2: confirmation of Giardia fructose-bisphosphate aldolase inhibitors; shares compounds with Giardia FBPA inh-1; purified Giardia aldolase enzyme activity, qHTS; Potency, µM (doses to about 57.5 µM), for inactives: at the top dose activity change, negative = inhibition, hits mostly inhibitors; 1,500 compounds, 5% hits; also: nearly all actives have a fitted effect of over 45% in size
Rabbit FBPA inh: selectivity test for Giardia aldolase inhibitors: rabbit aldolase | AID 2794 | Potency, µM (titrated, usually from 57.5 µM), without a hit: at the top dose activity, negative = inhibition, usual class: inhibitors | Rabbit muscle FBPA enzyme inhibition, selectivity counter-screen | 1,500 compounds, 4% hits | shares compounds with Giardia FBPA inh-1; also: nearly all actives have a fitted effect of over 60% in size
GAPDH counter: counter-screen for Giardia aldolase inhibitors: GAPDH coupling enzyme. GAPDH coupling enzyme counterscreen, biochemical, qHTS. 1,500 compounds, 6% hits. shares compounds with Giardia FBPA inh-1. Potency, µM (highest dose often 57.5 µM), for inactives: top-dose activity change, negative = inhibition, actives largely listed as inhibitors; also: nearly all actives have a fitted effect of over 55% in size
Numbers without * were called inactive; u = inconclusive; x = no result given; ! = not confirmed by another sample; [ ] = dose if it differs, or a comment. Sampled rows, rich in hits. Any-hit rate of the full collection: about 0.95%. Unless noted, calls follow the shape of the dose curve; as a rule, active = well fitted curve in the direction sought with a large enough effect; inconclusive = small, poorly fitted or top-dose-only effect, or another doubt; inactive = no such curve, though single readings can be large; an effect the other way counts as inactive or inconclusive. % is scaled to controls: 0 for no effect and ±100 for the full control effect; potency is read from the fitted curve at half-maximal effect.

SMILES	Giardia FBPA inh-1	Tb PYK inh	LmPK inh	RE007 growth inh	Giardia growth	Mammal cell tox	Giardia FBPA inh-2	Rabbit FBPA inh	GAPDH counter
COc1cccc(/C=N/Nc2nn3cnnc3c3ccccc23)c1O	-18%	3%	1%	-1%	x	x	x	x	x
O=C(NC(=S)Nc1cccc(C(F)(F)F)c1)c1ccc2nonc2c1	10µM*	-9%	8%	u	6%[10.4 µM]	-9%	9%	0%	3%
NC(=O)[C@@H]1[C@@H]2C(=O)N(c3ccc(F)cc3)C(=O)[C@@H]2[C@H]2C=Cc3ccccc3N21	u	-17%	-6%	2%	x	x	x	x	x
O=C(Nn1c(=S)[nH]c2ccccc2c1=O)c1ccncc1	16µM*	-6%	0%	-10%	-8%	10%	0%	0%	1%
COc1cccc(NC(=O)CN(C)CC(=O)Nc2ccc(C)cc2Cl)c1	14µM*	18%	-1%	-7%	-27%	16%	-2%	5%	6%
CCCc1sc(N/N=C/c2ccccn2)nc1-c1ccc(F)cc1	-17%	-17%	1%	u	x	x	x	x	x
CCC(Sc1nnc(-c2ccc(OC)cc2)c(-c2ccc(OC)cc2)n1)C(=O)Nc1cccc(OC)c1 (stereo not given)	x	3%	x	x	x	x	x	x	x
CC1CN(CCCCN2C(=O)c3ccccc3C2=O)CC(C)O1 (stereo not given)	22µM*	1%	1%	-5%	u	18%	2%	2%	2%
O=NNc1nc2ccccc2n1Cc1ccccc1	u	-14%	-4%	17%	x	x	x	x	x
CN1CCN=C(c2ccccc2)c2cc(Cl)ccc21	x	0%	x	x	x	x	x	x	x
CC1(C)C[C@](C)(C(=O)c2ccccc2)C=C1c1ccccc1	0%	x	x	x	x	x	x	x	x
CO/N=C(\C(=O)N[C@@H]1C(=O)N2C(C(=O)OCOC(=O)C(C)(C)C)=C(C)CS[C@H]12)c1csc(N)n1	x	2%	x	x	x	x	x	x	x
CN(C)c1ccc(NC2=C(Cl)C(=O)c3ccccc3C2=O)cc1	u	u	-28%	u	11µM*	33µM*	u	u	3.7µM*
COc1ccc2c(c1)C(c1cc(OC)c(OC)c(OC)c1)CC(=O)O2 (stereo not given)	-11%[89.2 µM]	x	x	x	x	x	x	x	x
Cc1ccc(S(=O)(=O)Nc2c(O)ccc3ccccc23)cc1	x	-14%	x	-5%	x	x	x	x	x
Cn1c(C(=O)N2CCCC(C(=O)NCCc3ccccc3)C2)cc2sccc21 (stereo not given)	-2%	u	1%	5%	x	x	x	x	x
O=C1NC(=O)C(c2ccccc2[N+](=O)[O-])=C1Nc1ccc(O)c(Cl)c1	25µM*!	-10%	1%	1%[18.4 µM]	-16%	-4%	u	u	-19%
CCN(CC)C(=O)CSc1n[nH]c(=S)n1N	7.1µM*	6%	-2%	11%	-18%[38.3 µM]	-11%	-30%	-19%	-19%
N#Cc1c(N)n(-c2ccccc2)c(=O)c2cc([N+](=O)[O-])ccc12	0%	3%	1%	5%	x	x	x	x	x
COC(=O)c1sc(NC(=S)NC(=O)c2cccc(Br)c2)nc1C	11µM*	1%	-6%	-8%	53%	-1%	8%	5%	19%
Oc1ccc2ccccc2c1-c1sc(Nc2ccccc2)n[n+]1-c1ccc(F)cc1	1%	-9%	-1%	-19%	x	x	x	x	x
CCc1ccc(-c2cc(C)no2)cc1S(=O)(=O)Nc1ccc(C)cn1	x	-3%	-6%	2%	x	x	x	x	x
Cc1cn(C2CC3OCC(NC(=O)C4CCCN4C(=O)OC(C)(C)C)C3O2)c(=O)[nH]c1=O (stereo not given)	4%	x	x	x	x	x	x	x	x
NNC(=S)NC1CCS(=O)(=O)C1 (stereo not given)	18µM*	-3%	3%	38%	29%	11%	-3%	12%	2%
Cc1c(Br)c(=O)oc2c(Br)c(O)c(O)cc12	u	-4%	4%	-10%	-5%[38.3 µM]	-20%	u	u	-5%
SMILES	Giardia FBPA inh-1	Tb PYK inh	LmPK inh	RE007 growth inh	Giardia growth	Mammal cell tox	Giardia FBPA inh-2	Rabbit FBPA inh	GAPDH counter
COC(=O)CN1C(=O)[C@@H]2[C@H](C1=O)[C@@H]1CC(C(=O)OC)=C[C@@H](C(=O)OC)C3C1=C(C(=O)[C@]3(C)NC(=O)c1ccccc1)[C@@H]2C (stereo not given in full)	5%	x	x	x	x	x	x	x	x
NC(=O)c1c(NC(=O)c2nc(SCc3ccccc3F)ncc2Cl)sc2c1CCCC2	x	4%	x	x	x	x	x	x	x
Cc1ccccc1C(=O)NNC(=S)NC(=O)c1ccccc1	u	-19%	3%	u	-11%[38.3 µM]	-27%	13%	4%	2%
O=C(NC(=S)Nn1cnnc1)c1ccc(F)cc1Cl	14µM*	-8%	-7%	-11%	-14%	11%	-1%	12%	13%
O=C(Nc1nnc(-c2ccco2)o1)c1ccc(N2C(=O)CCC2=O)cc1	18µM*	-3%	0%	-8%	60%	18%	8%	3%	4%
N#Cc1ccc(Cl)cc1NC(=O)CNCc1cccs1	16µM*	35%	-3%	-2%	u	9%	2%	4%	8%
O=C(Nc1nnc(C2=COCCO2)o1)c1ccc(S(=O)(=O)N2CCCC2)cc1	3.5µM*	2%	1%[11.5 µM]	6%	25%[38.3 µM]	-4%	-6%	-3%	2%
C=CCSC1=N/C(=C\C=C\c2ccco2)C(=O)S1	6.3µM*	-5%	10%	-6%	16%	14%	-10%	11%	1%
Cn1[nH]c(-c2ccccc2)c(/C=N/O)c1=O	16µM*	-2%	2%	-15%	5%[10.4 µM]	28%	-12%	-4%	6%
COc1ccc(-n2c(=S)[nH]c3ccc(C)cc3c2=O)cc1	x	1%	x	3%	x	x	x	x	x
Cc1ccc(-c2n[nH]c(=S)n2/N=C/c2c(C)[nH]n(-c3ccccc3)c2=O)cc1	10µM*	u	-5%[11.5 µM]	-14%	-22%[38.3 µM]	-28%	u	3%	-5%
CCC(=O)Nc1nnc(S(=O)(=O)N(C)Cc2ccccc2)s1	x	0%	x	x	x	x	x	x	x
COc1ccc2c(c1)C(=O)/C(=C/C=C/c1ccccc1)CC2	u	2%	-8%	-14%	x	x	x	x	x
CC(C)N(Cc1cn(C)nc1-c1cccc(Cl)c1)Cc1nccn1C	3%	0%	2%	-3%	x	x	x	x	x
O=C(Nc1nnc(-c2cccs2)o1)c1ccc(S(=O)(=O)N2CCOCC2)cc1	14µM*	-3%	8%	1%	-3%[10.4 µM]	-10%	-6%	-1%	-9%
COc1ccc(NC(=S)N(CCCN2CCC(C)CC2)Cc2cccs2)cc1Cl	16µM*	u	7%	2%	17%[10.4 µM]	-2%	-6%	-1%	12%

Source: PubChem (National Center for Advancing Translational Sciences (NCATS))
